Results on seven molecules are retold here after PubChem BioAssay (Tox21).

Unmarked numbers belong to inactive results. Inconclusive results are not listed. Active and inactive are the calls of the source. Unless noted, the call rests on the fitted dose curve; in most records, active means well fitted curve in the direction sought with a large enough effect in the repeat runs; inconclusive means weak or mixed curves; inactive means no such curve, though single readings can be large; an effect the other way counts as inactive or inconclusive.

A short description of experiment [1]: qHTS assay for small molecule agonists of the p53 signaling pathway (AID 651631; calls by dose curve; further: nearly all actives have a fitted effect of over 15% in size). An outline of the steps:
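Testing took place in human colorectal HCT-116 cells with stable p53RE-driven beta-lactamase. After 16 h of compound exposure at 37 °C, a FRET substrate was added and fluorescence recorded 2 h later.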
For orientation: qHTS replaces the single test concentration by a dilution series.

The nature of experiment [2]: qHTS assay for small molecules that induce genotoxicity in human embryonic kidney cells expressing luciferase-tagged ATAD5 (AID 651632). Further: nearly all actives have a fitted effect of over 15% in size. An outline of the steps: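 Luminescent reporter readout, HEK293T ATAD5-luc line: 16 hr drug exposure (37C, 5% CO2) followed by Amplite, 30 min RT.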
Experiment [3] is described as follows: qHTS assay for small molecule agonists of the p53 signaling pathway - cell viability (AID 651633; calls by dose curve; further: series mostly up to about 83 µM; nearly all actives have a fitted effect of over 30% in size). A digest of the protocol:
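p53RE-bla cells were treated with compound for 16 hours at 37 C. Cytotoxicity was then measured as CellTiter-Glo luminescence after 30 min at room temperature.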

Experiment [4] in a line: qHTS assay for small molecules that induce genotoxicity in human embryonic kidney cells expressing luciferase-tagged ATAD5 - cell viability (AID 651634; calls by dose curve; further: nearly all actives have a fitted effect of over 25% in size). A digest of the protocol: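 Viability read: CellTiter-Fluor fluorescence, 30 min at 37C. Cells: HEK293T, luciferase-tagged ATAD5. Exposure: 15.5 hr, 37C, 5% CO2, compound or DMSO vehicle.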
Experiment [5] in a line: qHTS assay for small molecule disruptors of the mitochondrial membrane potential - cell viability (AID 720634; calls by dose curve;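 further: human HepG2 liver cancer cells; series mostly up to about 83 µM; nearly all actives have a fitted effect of over 20% in size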). A digest of the protocol:
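HepG2, 1 hr compound, 37 C. ATP luminescence via CellTiter-Glo, 30 min RT, same well as m-MPI.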

Experiment [6] can be described thus: qHTS assay for small molecule disruptors of the mitochondrial membrane potential (AID 720635). Further: potency means the concentration at half of the fitted maximal effect. An outline of the steps:
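HepG2 cells exposed to compound 1 hr at 37C, then Mito-MPS dye 30 min. Ratio read of aggregate (540/590 nm) versus monomer (490/535 nm) fluorescence.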

Experiment [7] in a line: qHTS assay to test for compound auto fluorescence at 590 nm (red) in HepG2 cells (AID 720674). An outline of the steps: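 Seeding: 2,000 HepG2 cells/well, MEM/10% FBS, overnight 37 C. Dosing: compound vs DMSO. Incubation: 1 hr, 37 C, 5% CO2. Read: fluorescence 540 ex/590 em, Rose Bengal sodium as red reference.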
The nature of experiment [8]: qHTS assay to test for compound auto fluorescence at 535 nm (green) in HepG2 cells (AID 720675).
Experiment [9] can be described thus: qHTS assay to test for compound auto fluorescence at 460 nm (blue) in HEK293 cells (AID 720678). A digest of the protocol: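 Intrinsic compound fluorescence is recorded in live HEK293 cultures after overnight incubation at 37C, 5% CO2, using excitation 405 nm and emission 460 nm. Values are referenced to triamterene.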
The nature of experiment [10]: qHTS assay to test for compound auto fluorescence at 590 nm (red) in HEK293 cells (AID 720679). An outline of the steps:
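Red autofluorescence, HEK293 cells: 2,000 cells/well; attach 4-5 hr 37C; add 23 nL cpd or DMSO; incubate o/n 37C 5% CO2; read Ex540/Em590; Rose Bengal sodium reference.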

Experiment [11] can be described thus: qHTS assay to test for compound auto fluorescence at 535 nm (green) in HEK293 cells (AID 720680).
Experiment [12] in a line: qHTS assay to test for compound auto fluorescence at 460 nm (blue) in HEK293 cell free culture (AID 720681). A digest of the protocol:
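Compounds were added to cell-free DMEM with 10% FBS and fluorescence read directly. The blue channel used 405 nm excitation and 460 nm emission, with triamterene as the reference fluorophore.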

Experiment [13] can be described thus: qHTS assay to test for compound auto fluorescence at 535 nm (green) in HEK293 cell free culture (AID 720682). An outline of the steps:
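DMEM + 10% FBS, cell-free; cpd or DMSO pinned in; Ex485/Em535 read; output as fluorescein-equivalent signal.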

A short description of experiment [14]: qHTS assay to test for compound auto fluorescence at 590 nm (red) in HEK293 cell free culture (AID 720683). An outline of the steps: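 Cell-free wells of DMEM with 10% FBS received compound, and intrinsic fluorescence was read at excitation/emission 540/590 nm. Values expressed as equivalence to Rose Bengal sodium.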
A short description of experiment [15]: qHTS assay to test for compound auto fluorescence at 590 nm (red) in HepG2 cell free culture (AID 720684). A digest of the protocol:
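Compound was pinned into wells holding MEM with 10% FBS and no cells, and red fluorescence was read at Ex/Em 540/590 nm. Signal is expressed as auto fluorescence equivalency relative to Rose Bengal sodium.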

A short description of experiment [16]: qHTS assay to test for compound auto fluorescence at 460 nm (blue) in HepG2 cell free culture (AID 720685). A digest of the protocol: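 Compound (23 nL) or DMSO pinned into cell-free MEM with 10% FBS; blue fluorescence read at 405/460 nm excitation/emission, expressed as auto-fluorescence equivalency to triamterene.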
The nature of experiment [17]: qHTS assay to test for compound auto fluorescence at 535 nm (green) in HepG2 cell free culture (AID 720686).
Experiment [18] can be described thus: qHTS assay to test for compound auto fluorescence at 460 nm (blue) in HepG2 cells (AID 720687). A digest of the protocol:
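HepG2 cells in MEM with 10% FBS, attached overnight at 37 C, were exposed to compound or DMSO for 1 hr at 37 C, 5% CO2. Blue fluorescence was read at 405/460 nm, with triamterene as reference fluorophore.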

Experiment [19] addresses Glucocorticoid receptor (Homo sapiens) (UniProt P04150). Kind of experiment: qHTS assay to identify small molecule agonists of the glucocorticoid receptor (GR) signaling pathway (AID 720691; active means well fitted activation curve with a large enough effect in the signal ratio in the repeat runs, not every such curve was filed as active; the % refers to the signal ratio). An outline of the steps: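 qHTS in GR-bla HeLa cells: 4 h settling at 37 C/5% CO2, 18 h compound incubation at 37 C, 2 h LiveBLAzer B/G FRET substrate at room temperature, fluorescence intensity measured.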

Experiment [20] has the same target. In words: qHTS assay to identify small molecule antagonists of the glucocorticoid receptor (GR) signaling pathway (AID 720692; active means well fitted inhibition curve with a large enough effect in the signal ratio in the repeat runs, not every such curve was filed as active; the % refers to the signal ratio). A digest of the protocol: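 Inhibition of glucocorticoid signalling is measured in HeLa cells with a GRE-controlled beta-lactamase reporter; cells are co-treated with compound and 5 nM dexamethasone (final) for 18 h before FRET substrate readout.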
On the % scale 0 is the no-effect control and ±100 the full control effect.

Glucocorticoid receptor (Homo sapiens), sequence (P04150 whole entry, looked up): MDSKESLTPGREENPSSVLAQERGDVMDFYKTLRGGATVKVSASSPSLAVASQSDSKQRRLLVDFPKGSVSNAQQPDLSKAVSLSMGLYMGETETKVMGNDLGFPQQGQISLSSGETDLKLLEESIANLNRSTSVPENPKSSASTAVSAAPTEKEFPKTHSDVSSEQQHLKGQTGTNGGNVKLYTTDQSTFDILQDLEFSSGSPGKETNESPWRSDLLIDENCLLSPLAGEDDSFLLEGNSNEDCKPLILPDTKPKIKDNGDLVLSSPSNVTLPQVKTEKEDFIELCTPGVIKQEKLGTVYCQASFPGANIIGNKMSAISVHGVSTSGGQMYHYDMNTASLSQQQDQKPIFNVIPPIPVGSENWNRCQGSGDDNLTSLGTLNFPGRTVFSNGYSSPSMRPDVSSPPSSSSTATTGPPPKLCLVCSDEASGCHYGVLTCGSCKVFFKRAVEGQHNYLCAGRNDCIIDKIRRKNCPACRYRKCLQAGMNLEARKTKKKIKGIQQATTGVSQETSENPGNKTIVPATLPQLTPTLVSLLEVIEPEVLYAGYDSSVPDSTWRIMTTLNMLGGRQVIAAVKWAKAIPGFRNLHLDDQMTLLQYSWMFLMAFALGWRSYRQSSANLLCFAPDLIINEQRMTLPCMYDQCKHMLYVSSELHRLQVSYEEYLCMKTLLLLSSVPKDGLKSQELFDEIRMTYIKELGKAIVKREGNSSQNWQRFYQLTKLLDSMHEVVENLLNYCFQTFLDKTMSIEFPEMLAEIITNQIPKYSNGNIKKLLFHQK

As to `OCCN1C[C@H](O)[C@@H](O)[C@H](O)[C@H]1CO`, the Potency entry in experiment [1], in experiment [2], in [3], in experiment [4], in [5] and in experiment [6] was “inactive” throughout. Besides, the Potency result in [9], in experiment [12], in experiment [16], in [18], in experiment [19] and in [20] was “inactive” throughout. Besides, the call in experiment [7], in experiment [8], in experiment [10], in experiment [11], in experiment [13] and in experiment [14] was inactive. Also, the molecule was called inactive in experiment [15] and in experiment [17].

Turning to `C=CCn1c(=O)n([C@@H]2O[C@H](CO)[C@@H](O)[C@H]2O)c2nc(N)[nH]c(=O)c21`, the Potency entry in experiment [1], in experiment [2], in [3], in [4], in [5] and in [6] was “inactive” each time. Further, the Potency result in [9], in [12], in experiment [16] and in experiment [18] was “inactive” each time. The call in [7], in [8], in [10], in [11], in [13] and in [14] was inactive. Besides, the call in [15] and in experiment [17] was inactive.

For the molecule `O=[N+]([O-])c1ccc(Oc2ccc([N+](=O)[O-])cc2)cc1`, the Potency entry in [1], in experiment [2], in [3], in experiment [4], in experiment [5] and in experiment [9] was “inactive” throughout. The Potency result in experiment [12], in experiment [16] and in [18] was “inactive” in each case. The Potency in experiment [6] is 5.57 µM (active). In addition, the outcome in experiment [7], in experiment [8], in [10], in [11], in [13] and in experiment [14] was inactive. Also, the molecule was called inactive in [15] and in [17].

On to `Cc1nccn1CC1CCc2c(c3ccccc3n2C)C1=O` (stereo not drawn), for which the Potency result in experiment [1], in experiment [2], in experiment [3], in [4], in [5] and in [6] was “inactive” each time. Also, the Potency entry in experiment [9], in experiment [12], in experiment [16], in experiment [18], in experiment [19] and in [20] was “inactive” in each case. Besides, the molecule was called inactive in experiment [7], in experiment [8], in experiment [10], in [11], in experiment [13] and in [14]. The outcome in experiment [15] and in experiment [17] was inactive.

For `NS(=O)(=O)c1cc2c(cc1Cl)NC(CSCc1ccccc1)=NS2(=O)=O`, the Potency result in [1], in [2], in experiment [3], in experiment [4], in experiment [5] and in [19] was “inactive” throughout. The Potency result in [20] was “inactive”. Besides, in experiment [7], the fluorescence, relative to Rose Bengal was -0.338% [at 18.6 µM]. Besides, the figures for the fluorescence, % of fluorescein control in experiment [8] and in experiment [17] were 0.0219% [at 18.6 µM] and -0.0451% [at 18.6 µM], respectively. Further, the fluorescence, % of triamterene in experiment [9] is -0.0281% [at 18.6 µM]. Also, the fluorescence, % of fluorescent control in [10] was -0.0194% [at 18.6 µM]; in experiment [12], -0.0458% [at 18.6 µM]; in experiment [14] it was 0.107% [at 18.6 µM]; in experiment [16], -0.0404% [at 18.6 µM]; in experiment [18] it was 0.19% [at 18.6 µM]. The fluorescence, % of fluorescein in experiment [11] is -0.0376% [at 18.6 µM]. Also, the activity change in [13] was -0.222% [at 18.6 µM]. In addition, the fluorescence, % of Rose Bengal in [15] was 0.12% [at 18.6 µM].

In the case of `CCCCNc1ccccc1`, the Potency result in experiment [1], in [2], in experiment [3], in [4], in experiment [5] and in experiment [9] was “inactive” throughout. Also, the Potency entry in experiment [12], in experiment [16], in [18], in experiment [19] and in experiment [20] was “inactive” in each case. The molecule was called inactive in experiment [7], in experiment [8], in experiment [10], in experiment [11], in experiment [13] and in experiment [14]. Also, the molecule was classed as inactive in experiment [15] and in experiment [17].

As for `O=C(O)/C=C/c1ccc(Cn2ccnc2)cc1`, the Potency entry in [1], in experiment [2], in [3], in experiment [4], in experiment [5] and in experiment [19] was “inactive” throughout. Also, in [20], the Potency result is “inactive”. Also, the fluorescence, relative to Rose Bengal in experiment [7] is 0.61% [at 18.6 µM]. The fluorescence, % of fluorescein control in experiment [8] was 0.0058% [at 18.6 µM]; in [17] it was -0.0119% [at 18.6 µM]. Further, the fluorescence, % of triamterene in experiment [9] is -0.0046% [at 18.6 µM]. For the same molecule, the fluorescence, % of fluorescent control in experiment [10] is -0.336% [at 18.6 µM]; in experiment [12], 0.209% [at 18.6 µM]; in experiment [14], -0.0715% [at 18.6 µM]; in experiment [16] it was -0.0401% [at 18.6 µM]; in experiment [18], 0.143% [at 18.6 µM]. Further, the fluorescence, % of fluorescein in experiment [11] was -0.0116% [at 18.6 µM]. Moreover, the activity change in experiment [13] was 0.0066% [at 18.6 µM]. In addition, the fluorescence, % of Rose Bengal in experiment [15] was -0.307% [at 18.6 µM].
